Source: PubChem (National Center for Advancing Translational Sciences (NCATS))
A selection: hits, their analogues and other compounds. The true share with any hit is near 11%.
3T3 cytotox: Cytotoxic Profiling in NIH 3T3 Cell Line of Diverse Libraries Using Quantitative High-Throughput Screening; NIH 3T3 viability, CellTiter-Glo ATP luminescence, 48-72 h; Potency, µM (top dose mostly 96.7 µM), for the others: top-dose activity change, negative = cytotoxicity, usual class: inhibitors; 4.3% of 94,000 active; also: % is scaled to controls: 0 for no effect and ±100 for the full control effect; nearly all actives have a fitted effect of over 55% in size
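Cytotoxicity was measured by CellTiter-Glo ATP luminescence after 48 or 72 h compound exposure at 37 °C. Mouse NIH 3T3 fibroblasts were seeded at 400 cells/well and dosed by 23 nL pin transfer.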
FLuc inh-1: Firefly luciferase inhibition profiling of diverse chemical library using quantitative high-throughput screening; Potency, µM (top dose mostly 115 µM), most hits filed as inhibitors; Luciferin 4-monooxygenase (Photinus pyralis), P08659; purified P. pyralis luciferase, luminescence, biochemical; 2.5% of 76,000 active; also: % is scaled to controls: 0 for no effect and ±100 for the full control effect; nearly all actives have a fitted effect of over 65% in size
Target sequence (P08659 whole entry, looked up): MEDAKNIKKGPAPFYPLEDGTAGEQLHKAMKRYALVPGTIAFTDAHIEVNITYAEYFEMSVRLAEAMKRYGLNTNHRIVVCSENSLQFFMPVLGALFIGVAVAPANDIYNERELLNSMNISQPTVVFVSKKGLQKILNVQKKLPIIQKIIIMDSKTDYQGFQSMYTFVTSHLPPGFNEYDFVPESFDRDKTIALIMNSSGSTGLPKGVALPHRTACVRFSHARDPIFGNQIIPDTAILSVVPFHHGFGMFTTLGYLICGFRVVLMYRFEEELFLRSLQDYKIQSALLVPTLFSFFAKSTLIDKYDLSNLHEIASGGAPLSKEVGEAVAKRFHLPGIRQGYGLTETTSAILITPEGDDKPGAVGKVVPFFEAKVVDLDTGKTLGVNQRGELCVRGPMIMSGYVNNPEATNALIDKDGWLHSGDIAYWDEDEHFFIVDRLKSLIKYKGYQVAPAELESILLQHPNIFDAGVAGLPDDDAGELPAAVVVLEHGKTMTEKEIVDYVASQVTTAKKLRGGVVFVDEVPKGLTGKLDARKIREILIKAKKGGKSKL
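Purified P. pyralis luciferase (10nM final) in 50mM Tris acetate pH 7.5, 10mM Mg acetate, 0.01% Tween-20, 0.05% BSA with 10uM D-luciferin and 10uM ATP. Compounds titrated qHTS. Luminescence imaged on CCD.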
NPR1 antag: Natriuretic polypeptide receptor (hNpr1) antagonism - Primary qHTS | 1.6% of 76,000 active | Atrial natriuretic peptide receptor 1 (Homo sapiens), P16066 | Potency, µM (doses to about 46.3 µM), for inactives: top-dose activity change, negative = inhibition, actives largely listed as inhibitors | HEK293 hNpr1 GloSensor cGMP, ANP-stimulated luminescence; calls by dose curve; also: % is scaled to controls: 0 for no effect and ±100 for the full control effect; nearly all actives have a fitted effect of over 60% in size
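HEK293 cells stably expressing human Npr1 and cGMP GloSensor pGS-40F, loaded 2 h with 2% GloSensor reagent, given compound 30 min at room temperature. Luminescence read before and 20 min after 0.1 nM hNppA.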
HEK293 tox: Cytotoxic Profiling in HEK 293 Cell Line of Diverse Libraries Using Quantitative High-Throughput Screening. HEK 293 viability, ATP luminescence (CellTiter-Glo), 48-72 h. Potency, µM (titrated, usually from 115 µM), for the others: at the highest dose activity change, negative = cytotoxicity, actives largely listed as inhibitors. 6.6% of 94,000 active. AID 1345083, 2018; also: % is scaled to controls: 0 for no effect and ±100 for the full control effect; nearly all actives have a fitted effect of over 60% in size
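HEK 293 cells at 250 cells/well were exposed to compounds by pintool transfer for 48 or 72 hr at 37 degree Celsius, 5% CO2. Viability was read as ATP-coupled luminescence with CellTiter-Glo after 10 min at room temperature.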
FLuc SDR no ATP: Firefly luciferase (FLuc-C-HiBiT) SDR gain of signal screen - without ATP. shares compounds with FLuc inh-1. Purified FLuc-C-HiBiT, Nano-Glo HiBiT luminescence, no ATP. Potency, µM (highest dose often 32.7 µM), without a hit: at the highest dose activation (signal gain), actives largely listed as activators. 7.8% of 1,300 active; also: nearly all actives have a fitted effect of over 55% in size
FLuc SDR ATP: Firefly luciferase (FLuc-C-HiBiT) SDR gain of signal screen - plus ATP; purified FLuc-C-HiBiT + ATP, HiBiT complementation luminescence; shares compounds with FLuc inh-1; 8.7% of 1,300 active; Potency, µM (doses to about 32.7 µM), without a hit: top-dose activation (gain of signal), actives largely listed as activators; AID 1963319, 2024;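 also: signal reports ligand binding via conformational change of the enzyme rather than luciferase catalysis; % of control where 0% means no effect; nearly all actives have a fitted effect of over 55% in size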
FLuc inh-2: Firefly luciferase (FLuc-C-HiBiT) enzymatic inhibition screen - Functional assay; 42% of 1,300 active; purified FLuc-C-HiBiT enzyme, luciferin luminescence; shares compounds with FLuc inh-1; Potency, µM (doses to about 32.7 µM), without a hit: at the highest dose activity change, negative = inhibition, actives largely listed as inhibitors; AID 1963320, 2024; also: % is scaled to controls: 0 for no effect and ±100 for the full control effect; nearly all actives have a fitted effect of over 70% in size
An asterisk follows results filed as active; i = inactive; ? = inconclusive; . = no result shown; [ ] = dose if it differs, or a comment. Unless noted, calls follow the shape of the dose curve; as a rule, active = well fitted curve in the direction sought with a large enough effect; inconclusive = small, poorly fitted or top-dose-only effect, or another doubt; inactive = no such curve, though single readings can be large; an effect the other way counts as inactive or inconclusive. Potency is read from the fitted curve at half-maximal effect.

SMILES | 3T3 cytotox | FLuc inh-1 | NPR1 antag | HEK293 tox | FLuc SDR no ATP | FLuc SDR ATP | FLuc inh-2
CN1CCc2nc3sc(C(=O)Nc4cccc(C#N)c4)c(N)c3cc2C1 | . | . | . | . | 14% | 16% | -12%
COC(=O)CNC(=O)c1cn2cc(-c3cccc(C(F)(F)F)c3)sc2n1 | -22% | . | . | -15% | . | . | .
Fc1cc(Nc2cnc3ccc(-c4ccccc4)nn23)cc(N2CCOCC2)c1 | 32µM* | 13µM* | -27%[70.6 µM] | 45µM* | 14%[49.3 µM] | 11%[49.3 µM] | ?
c1ccc(-c2cnc(Nc3ccc4c(c3)OCCO4)c3c2CCO3)cc1 | ? | 2.8µM* | ? | ? | 13%[49.3 µM] | 11%[49.3 µM] | 16µM*
Brc1ccc(-c2nc(-c3ccccn3)no2)o1 | . | . | . | . | ? | ? | 1.2µM*
O=[S+]([O-])(Nc1ccccc1)c1ccc2c(c1)OCCN(Cc1ccncc1F)C2 | ? | i | ? | ? | . | . | .
O=C(COc1ccccc1)N1CCC2(CC1)NC(=O)N(c1ccccc1Cl)N2 | ? | i | 1% | ? | . | . | .
COc1ccccc1-c1[nH]nc2ncc(-c3ccccc3O)nc12 | ? | i | -28%[70.6 µM] | ? | . | . | .
COc1cccc(-c2ncc3c(n2)OCCN(Cc2ccccc2)C3=O)c1 | ? | 2.8µM* | ? | ? | 24%[49.3 µM] | ? | ?
C=CCNC(=O)c1cnn2cc(C)ccc12 | -25%[174 µM] | ? | 0%[70.6 µM] | -6%[230 µM] | . | . | .
COc1ccc(-c2cc3nc4c(c(=O)n3[nH]2)CN(C(=O)c2cc(CN3CCOCC3)on2)CC4)cc1 | ? | ? | -8% | ? | . | . | .
CC(C)n1cnnc1CN(C)c1nc(N)nc2nc[nH]c12 | 1% | i | 2% | -7% | 15% | 8% | -3%
CC(C)N1CCC2(CC1)CN(C(=O)c1ccncc1)Cc1ccccc1O2 | -25% | . | . | -1% | . | . | .
CC(=O)N1CC(N2C(=O)c3c(c(C)nn3-c3ccccc3)C2C2CC2)C1 (stereo not given) | ? | . | . | 4%[172 µM] | . | . | .
CC(=O)NCc1nnc2n1C(C(=O)NCc1ccccc1F)CC2 (stereo not given) | -26% | . | . | -39% | . | . | .
O=C(c1cc(F)ccc1F)N1CCC(n2cc(-c3nc(-c4ccccc4)no3)nn2)CC1 | ? | i | -30% | ? | . | . | .
Cc1cccc(OCCc2noc(C3CN(C(=O)C(C)C)C3)n2)c1 | -28% | i | 0% | ? | . | . | .
COc1ccc(N2C(=O)CSC23CCN(C(=O)Nc2ccccc2)CC3)cc1 | ? | ? | 1% | 1% | . | . | .
CCC(=O)NCCC1CCN(C(=O)Nc2ccc(C)cc2)CC1 | i | 13µM* | -1% | 12% | ? | ? | ?
O=C(CSc1nccn1Cc1ccco1)Nc1ccc(OC(F)(F)F)cc1 | . | . | . | . | 13% | 11% | ?
C[S+](=O)([O-])CCn1ncc2cc(OCC3CCN(Cc4ccccc4)CC3)ccc21 | ? | i | 6%[70.6 µM] | ? | . | . | .
O=C(NC1CCCN(c2cc(-c3ccc(Cl)cc3)[nH]n2)C1)c1ccc2ncccc2c1 (stereo not given) | ? | 1.8µM* | ? | ? | 10% | 8% | 5µM*
